Measured values: the supplement of paper PMC11732987, “Enantioselective OTUD7B fragment discovery through chemoproteomics screening and high-throughput optimisation” (Communications Chemistry, 2025)

Key:
Test in all cases: log2 ratio of Biotin-Ahx-Ub-VS probe labelling (fragment/DMSO); higher = less target engagement (more negative = stronger competition), active = hit call of the paper (q ≤ 0.05, log2 ratio ≤ -1)
Conditions in all cases: compound concentration: 200 uM; treatment time: 3 h
OTUD6B = biological target: T1, OTUD6B (UniProt Q8N6M0)
T1 sequence (whole entry): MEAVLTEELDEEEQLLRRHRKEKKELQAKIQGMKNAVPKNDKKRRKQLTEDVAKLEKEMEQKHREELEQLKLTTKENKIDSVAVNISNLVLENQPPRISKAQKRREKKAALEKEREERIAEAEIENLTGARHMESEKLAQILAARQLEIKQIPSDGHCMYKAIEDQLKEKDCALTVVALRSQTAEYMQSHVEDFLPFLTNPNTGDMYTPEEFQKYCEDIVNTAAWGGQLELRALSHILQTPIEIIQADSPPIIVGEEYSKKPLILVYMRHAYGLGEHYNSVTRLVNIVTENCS
Procedure, shortened: (§1)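 Lysate from HEK293T cells, 495 µg per sample in Tris/CHAPS/IGEPAL buffer with protease inhibitors, was treated for 3 h in triplicate with fragment at 200 µM or vehicle. Biotin-Ahx-Ub-VS was next added at 0.5 µM final for 1 h. The labelled DUBs were enriched with NeutrAvidin, digested with LysC and trypsin, and run by diaPASEF LC-MS/MS, with values given as average log2 fragment/vehicle ratios by unpaired t-test on global-median-normalised Spectronaut quantities of proteins with ≥2 unique peptides.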

OTUD7B = biological target: T2, OTUD7B (UniProt Q6GQQ9)
T2 sequence (whole entry): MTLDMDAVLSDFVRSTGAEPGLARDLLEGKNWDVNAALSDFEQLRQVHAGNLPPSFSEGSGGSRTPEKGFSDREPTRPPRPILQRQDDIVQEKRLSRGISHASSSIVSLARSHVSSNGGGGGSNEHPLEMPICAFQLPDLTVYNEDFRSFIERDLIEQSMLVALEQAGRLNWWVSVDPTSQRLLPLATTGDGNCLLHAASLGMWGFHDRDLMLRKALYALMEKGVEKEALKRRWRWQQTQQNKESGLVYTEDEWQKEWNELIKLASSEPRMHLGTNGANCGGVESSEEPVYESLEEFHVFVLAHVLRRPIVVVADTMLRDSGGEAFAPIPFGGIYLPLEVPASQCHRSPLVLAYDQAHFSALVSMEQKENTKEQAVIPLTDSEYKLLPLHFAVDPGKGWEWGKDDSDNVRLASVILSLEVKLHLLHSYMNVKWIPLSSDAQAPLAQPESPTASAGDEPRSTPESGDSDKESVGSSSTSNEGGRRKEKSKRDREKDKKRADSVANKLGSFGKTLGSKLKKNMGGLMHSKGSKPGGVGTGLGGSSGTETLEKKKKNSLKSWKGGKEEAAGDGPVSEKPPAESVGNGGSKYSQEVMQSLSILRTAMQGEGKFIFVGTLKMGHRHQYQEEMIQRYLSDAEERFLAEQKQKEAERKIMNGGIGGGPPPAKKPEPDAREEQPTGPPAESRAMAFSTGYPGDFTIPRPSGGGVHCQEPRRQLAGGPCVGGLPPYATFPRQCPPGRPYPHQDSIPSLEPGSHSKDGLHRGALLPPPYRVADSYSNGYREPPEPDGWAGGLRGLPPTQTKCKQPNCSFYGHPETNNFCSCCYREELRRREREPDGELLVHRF
Procedure, shortened: as §1

PRPF8 = PRPF8 (UniProt Q6P2Q9)
Procedure, shortened: as §1

PSMD7 = biological target: T3, PSMD7 (UniProt P51665)
T3 sequence (whole entry): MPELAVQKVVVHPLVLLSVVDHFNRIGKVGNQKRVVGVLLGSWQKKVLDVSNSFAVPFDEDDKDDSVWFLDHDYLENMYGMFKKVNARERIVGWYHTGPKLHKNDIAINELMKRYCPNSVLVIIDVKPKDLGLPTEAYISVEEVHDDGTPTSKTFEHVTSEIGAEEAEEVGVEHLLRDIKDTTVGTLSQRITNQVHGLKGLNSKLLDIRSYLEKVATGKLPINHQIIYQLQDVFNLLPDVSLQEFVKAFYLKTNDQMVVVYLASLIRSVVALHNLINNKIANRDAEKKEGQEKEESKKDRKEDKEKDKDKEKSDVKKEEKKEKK
Procedure, shortened: as §1

UCHL1 = UCHL1 (UniProt P09936)
Sequence of UCHL1 (P09936 whole entry, looked up): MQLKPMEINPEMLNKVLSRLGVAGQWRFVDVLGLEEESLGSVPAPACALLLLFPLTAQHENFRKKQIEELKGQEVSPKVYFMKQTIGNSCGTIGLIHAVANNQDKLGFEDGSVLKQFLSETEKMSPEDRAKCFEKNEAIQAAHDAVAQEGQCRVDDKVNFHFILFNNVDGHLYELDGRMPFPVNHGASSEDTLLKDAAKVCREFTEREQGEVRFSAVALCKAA
Procedure, shortened: as §1

UCHL3 = biological target: T4, UCHL3 (UniProt P15374)
T4 sequence (whole entry): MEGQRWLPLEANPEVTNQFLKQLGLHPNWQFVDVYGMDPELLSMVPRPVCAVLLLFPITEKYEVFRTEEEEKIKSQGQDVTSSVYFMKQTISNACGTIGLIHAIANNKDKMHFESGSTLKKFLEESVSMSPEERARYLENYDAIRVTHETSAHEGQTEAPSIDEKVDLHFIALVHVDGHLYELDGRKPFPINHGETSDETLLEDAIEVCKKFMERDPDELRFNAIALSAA
Procedure, shortened: as §1

UCHL5 = biological target: T5, UCHL5 (UniProt Q9Y5K5)
T5 sequence (whole entry): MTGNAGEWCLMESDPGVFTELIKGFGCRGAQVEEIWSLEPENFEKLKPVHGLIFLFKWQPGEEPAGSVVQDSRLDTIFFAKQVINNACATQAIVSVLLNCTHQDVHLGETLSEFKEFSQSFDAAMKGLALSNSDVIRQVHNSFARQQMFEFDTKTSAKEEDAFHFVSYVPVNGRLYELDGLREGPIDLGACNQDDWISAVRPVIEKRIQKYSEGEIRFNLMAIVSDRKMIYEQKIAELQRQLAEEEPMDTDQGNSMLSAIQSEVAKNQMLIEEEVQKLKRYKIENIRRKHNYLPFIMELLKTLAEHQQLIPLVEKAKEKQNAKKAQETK
Procedure, shortened: as §1

USP10 = USP10 (UniProt Q14694)
Sequence of USP10 (Q14694 whole entry): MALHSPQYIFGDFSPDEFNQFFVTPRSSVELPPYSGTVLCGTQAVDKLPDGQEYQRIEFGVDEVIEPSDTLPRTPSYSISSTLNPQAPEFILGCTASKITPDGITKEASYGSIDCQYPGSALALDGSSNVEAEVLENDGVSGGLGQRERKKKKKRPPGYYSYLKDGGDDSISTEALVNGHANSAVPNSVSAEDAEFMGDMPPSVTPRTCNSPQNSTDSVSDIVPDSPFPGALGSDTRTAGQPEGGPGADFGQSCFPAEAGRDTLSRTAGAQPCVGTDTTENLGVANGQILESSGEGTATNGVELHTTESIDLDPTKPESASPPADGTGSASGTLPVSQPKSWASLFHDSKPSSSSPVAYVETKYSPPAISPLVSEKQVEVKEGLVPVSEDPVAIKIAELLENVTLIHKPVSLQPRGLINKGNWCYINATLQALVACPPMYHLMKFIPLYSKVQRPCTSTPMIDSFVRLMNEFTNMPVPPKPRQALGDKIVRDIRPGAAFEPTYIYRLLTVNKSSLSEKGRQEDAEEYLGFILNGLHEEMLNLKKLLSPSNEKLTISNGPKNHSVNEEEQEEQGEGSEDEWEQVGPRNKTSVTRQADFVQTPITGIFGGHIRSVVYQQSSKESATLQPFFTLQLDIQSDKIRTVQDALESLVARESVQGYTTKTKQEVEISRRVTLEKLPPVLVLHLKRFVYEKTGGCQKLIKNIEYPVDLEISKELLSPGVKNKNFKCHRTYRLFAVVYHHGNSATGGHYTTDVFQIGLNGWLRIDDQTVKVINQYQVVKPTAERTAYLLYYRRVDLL
Procedure, shortened: as §1

USP15 = biological target: T6, USP15 (UniProt Q9Y4E8)
T6 sequence (whole entry): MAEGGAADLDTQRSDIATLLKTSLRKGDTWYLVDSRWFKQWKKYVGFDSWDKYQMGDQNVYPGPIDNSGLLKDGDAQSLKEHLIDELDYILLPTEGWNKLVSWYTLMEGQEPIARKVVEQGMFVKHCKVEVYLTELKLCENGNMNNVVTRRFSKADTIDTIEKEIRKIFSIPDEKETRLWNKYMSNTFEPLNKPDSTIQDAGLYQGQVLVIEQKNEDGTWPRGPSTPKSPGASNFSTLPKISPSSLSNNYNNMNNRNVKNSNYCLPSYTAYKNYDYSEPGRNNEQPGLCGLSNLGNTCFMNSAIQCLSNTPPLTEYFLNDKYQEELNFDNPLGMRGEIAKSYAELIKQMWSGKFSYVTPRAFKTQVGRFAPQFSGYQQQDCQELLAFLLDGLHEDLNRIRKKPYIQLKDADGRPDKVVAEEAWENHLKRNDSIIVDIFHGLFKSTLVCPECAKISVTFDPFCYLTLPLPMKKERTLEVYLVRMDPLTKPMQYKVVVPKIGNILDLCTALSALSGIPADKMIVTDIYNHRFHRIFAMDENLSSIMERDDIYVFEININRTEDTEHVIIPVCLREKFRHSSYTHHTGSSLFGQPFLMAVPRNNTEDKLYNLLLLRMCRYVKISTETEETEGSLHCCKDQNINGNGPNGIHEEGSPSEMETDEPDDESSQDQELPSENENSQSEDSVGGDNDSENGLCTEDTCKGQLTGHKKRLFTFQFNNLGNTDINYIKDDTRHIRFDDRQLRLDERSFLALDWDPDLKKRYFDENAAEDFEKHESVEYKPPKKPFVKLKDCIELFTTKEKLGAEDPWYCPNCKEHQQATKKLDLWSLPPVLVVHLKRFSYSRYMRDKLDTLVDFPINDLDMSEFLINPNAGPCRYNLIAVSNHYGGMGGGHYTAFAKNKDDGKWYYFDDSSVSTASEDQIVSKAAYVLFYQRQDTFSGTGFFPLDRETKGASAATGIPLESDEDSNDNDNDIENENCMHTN
Procedure, shortened: as §1

USP16 = USP16 (UniProt Q9Y5T5)
Sequence of USP16 (Q9Y5T5 whole entry, looked up): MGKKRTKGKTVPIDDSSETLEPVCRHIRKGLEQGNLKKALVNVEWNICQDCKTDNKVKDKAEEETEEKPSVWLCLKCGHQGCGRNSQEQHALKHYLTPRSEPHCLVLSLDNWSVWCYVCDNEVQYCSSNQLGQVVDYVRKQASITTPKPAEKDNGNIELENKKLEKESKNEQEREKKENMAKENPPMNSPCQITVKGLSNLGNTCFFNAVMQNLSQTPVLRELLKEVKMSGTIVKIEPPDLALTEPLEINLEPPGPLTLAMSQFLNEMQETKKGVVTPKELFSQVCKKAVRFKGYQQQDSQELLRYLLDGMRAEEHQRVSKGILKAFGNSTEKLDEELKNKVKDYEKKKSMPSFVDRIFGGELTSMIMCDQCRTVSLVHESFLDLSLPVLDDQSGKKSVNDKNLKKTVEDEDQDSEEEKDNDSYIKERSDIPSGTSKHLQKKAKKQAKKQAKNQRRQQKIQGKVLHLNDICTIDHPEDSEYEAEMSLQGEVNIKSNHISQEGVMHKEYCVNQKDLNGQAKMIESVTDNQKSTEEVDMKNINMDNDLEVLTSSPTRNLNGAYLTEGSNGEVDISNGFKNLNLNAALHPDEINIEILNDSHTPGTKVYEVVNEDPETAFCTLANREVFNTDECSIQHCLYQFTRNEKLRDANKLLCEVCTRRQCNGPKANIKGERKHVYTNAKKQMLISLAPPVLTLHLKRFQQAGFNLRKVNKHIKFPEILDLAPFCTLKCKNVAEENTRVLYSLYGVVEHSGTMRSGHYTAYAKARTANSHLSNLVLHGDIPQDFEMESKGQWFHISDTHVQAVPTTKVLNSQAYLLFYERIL
Procedure, shortened: as §1

Measured: log2 ratio of Biotin-Ahx-Ub-VS probe labelling

Cl.Cn1ncc2c1CCCC2NC(=O)CCl (stereo not given)
inactive: OTUD6B -0.272 | PRPF8 0.261 | PSMD7 0.0323 | UCHL3 0.241 | UCHL5 -0.145 | USP10 -0.078 | USP15 -0.335 | USP16 -0.096
active: OTUD7B -2.04 | UCHL1 -1.71
